RGS4 inhibitor = Inhibitors of Regulator of G Protein Signaling (RGS) 4: qHTS; hit rate 0.039% among 390,000; Transcreener GDP fluorescence polarization, RGS4-accelerated GTP hydrolysis; Potency, µM (titrated, usually from 114 µM), for the others: at the highest dose activity change, negative = inhibition, usual class: inhibitors; Regulator of G-protein signaling 4 (Homo sapiens), P49798; further: potency means the concentration at half of the fitted maximal effect; on the % scale 0 is the no-effect control and ±100 the full control effect; nearly all actives have a fitted effect of over 75% in size
Target sequence (P49798 whole entry, looked up): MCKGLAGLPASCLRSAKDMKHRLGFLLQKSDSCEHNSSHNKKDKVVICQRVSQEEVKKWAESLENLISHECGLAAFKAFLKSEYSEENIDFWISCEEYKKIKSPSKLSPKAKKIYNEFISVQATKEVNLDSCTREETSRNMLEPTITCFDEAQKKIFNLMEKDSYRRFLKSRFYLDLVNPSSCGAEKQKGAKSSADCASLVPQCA
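MLSMR compounds (23 nl, pin-transferred) preincubated 10 min at room temperature with a 500nM (2x) first reagent, then RGS4 at 900nM (2x) plus Transcreener GDP mix added; fluorescence polarization (620/688 nm) read before and after 90 min at 30 °C.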
A-T KAP1 phos = qHTS Assay for Identifying a Potential Treatment of Ataxia-Telangiectasia; F2112 A-T fibroblasts, KAP-1 phosphorylation AlphaLISA; neocarzinostatin DNA damage 30 min before lysis; hit rate 0.19% among 320,000; Potency, µM (doses to about 57.5 µM), without a hit: at the highest dose activation, actives largely listed as activators; further: potency means the concentration at half of the fitted maximal effect; % of control where 0% means no effect; nearly all actives have a fitted effect of over 45% in size
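hTERT-immortalized A-T patient fibroblasts (F2112), 500 cells/well in OPTI-MEM, 1% FBS, got compounds for 60 min, then NCS for 30 min at 37C. Lysates were then assayed for phospho-KAP-1 by AlphaLISA (anti-pKAP1 donor, anti-KAP1 acceptor beads), 6 hr at 25C.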
Apoferritin bind = qHTS Assay for Identification of Novel General Anesthetics. apoferritin/1-aminoanthracene competitive binding, fluorescence. Ferritin light chain (Equus caballus), P02791. hit rate 0.074% among 350,000. Potency, µM (top dose mostly 77.5 µM), inactives show at the highest dose activity change, negative = displacement, usual class: inhibitors; further: potency means the concentration at half of the fitted maximal effect; on the % scale 0 is the no-effect control and ±100 the full control effect; nearly all actives have a fitted effect of over 20% in size
Target sequence (P02791 2-175 limits assumed): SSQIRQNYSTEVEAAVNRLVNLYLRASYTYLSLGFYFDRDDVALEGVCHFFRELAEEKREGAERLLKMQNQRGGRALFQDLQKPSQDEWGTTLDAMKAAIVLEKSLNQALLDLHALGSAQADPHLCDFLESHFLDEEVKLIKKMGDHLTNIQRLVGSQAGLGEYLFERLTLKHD
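Steps: apoferritin (10 uM) was premixed with half-saturated 1-AMA in PBS, compounds were pin-transferred, plates stood 10 min at room temperature, fluorescence was read at 380/535 nm, and curves were fitted with a Hill equation.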
LDHA block = qHTS assay for inhibitors of human lactate dehydrogenase | hit rate 0.15% among 480,000 | purified LDHA, NADH/diaphorase-resazurin fluorescence; stronger effect = lower value | activity change, % (values are at about 110 or 230 µM); in the data active means activity change below about -30%; inconclusive means mostly about -25% to -30%;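 further: plate controls were DMSO wells for no effect and wells without enzyme for full effect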
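Resorufin fluorescence (ex540/em590), read at 0 and 20 min after diaphorase/resazurin addition, reports the NADH left after a 5 min room-temperature reaction of 2 nM human LDH5 with 0.06 mM NADH and 0.2 mM pyruvate.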
* = called active by the depositor; ? = inconclusive; / = not tested or not shown; ! = a repeat was not active; [ ] = another dose, or the depositor's remark. Most compounds without a hit are left out; they make up all but 0.35% or so of the library. Unless noted, the call rests on the fitted dose curve; in most records, active means well fitted curve in the direction sought with a large enough effect; inconclusive means small, poorly fitted or top-dose-only effect, or another doubt; inactive means no such curve, though single readings can be large; an effect the other way counts as inactive or inconclusive.

SMILES	RGS4 inhibitor	A-T KAP1 phos	Apoferritin bind	LDHA block
CCOc1ccc2oc(=O)cc(CN3CCOCC3)c2c1	-4%	0%	-1%	-8
CSC1=N/C(=C\c2ccc(-c3cccc(Cl)c3)o2)C(=O)S1	/	/	/	1
COc1ccc(-c2nn3c(-c4ccc(C(C)(C)C)cc4)nnc3s2)cc1OC	/	/	/	-1
COc1ccc(/C=C2/SC(=S)N(Cc3ccccc3)C2=O)cc1O	7%	40µM*	-15%	-1
Cc1oc2cc(OC(=O)c3ccc(S(C)(=O)=O)cc3)ccc2c(=O)c1-c1ccccc1	/	/	/	-2
CCCC(=O)Nc1ccc2nc(SCC(=O)Nc3nccs3)sc2c1	-16%	4%	-3%	-35*
CCOP(=O)(OCC)c1nc(-c2ccc(C)cc2)oc1N(C)C	/	/	/	1
CCc1ccc(-c2cc(C(=O)O)c3ccc(C)c(C)c3n2)cc1	/	/	/	5
Cc1cc(C)c(NC(=O)CS(=O)CC(=O)Nc2ccc(N3CCOCC3)cc2)c(C)c1 (stereo not drawn)	-14%	-9%	1%	-10
Nc1ccc2c(c1)CCC(=O)N2	/	/	/	6
CCc1ccc(CNC(=O)C(=O)c2c(C)[nH]c3ccccc23)cc1	/	/	/	22
O=C(Nc1cccc(C(=O)Nc2ccc(S(=O)(=O)O)c3cc(S(=O)(=O)O)cc(S(=O)(=O)O)c23)c1)Nc1cccc(C(=O)Nc2ccc(S(=O)(=O)O)c3cc(S(=O)(=O)O)cc(S(=O)(=O)O)c23)c1	42%[56.9 µM]	/	-12%	-112*
COc1ccc(-c2nc3cnccn3c2NCc2ccccc2)cc1SC1CCCCC1	4%	?	/	8
COc1ccc([N+](=O)[O-])c(OC)c1C(=O)NC(=O)Nc1c(C)cccc1C	1%	-14%	-7%	-2
CCCCCCSc1cc(-c2nc3cnccn3c2NCc2ccccc2)ccc1OC	-25%	18µM*	/	2
c1ccc2c(c1)[nH]c1c(N3CCN(C4CCCCC4)CC3)ncnc12	3%[11.4 µM]	2%	6.3µM*	-5
CCOC(=O)/C(=N\Nc1ccc(Br)cc1)N1CC(C)OC(C)C1 (stereo not drawn)	-19%	25µM*	-13%	1
CCc1ccc(CNC(=O)Cn2nc(-c3ccc(Cl)cc3)ccc2=O)cc1	5%	/	16µM*	-6
N#Cc1cccc(C(=O)Nc2ccc(Cl)c(C(F)(F)F)c2)c1	/	/	/	-18
Cc1ccc(NC(=O)c2ccc(S(=O)(=O)N3CCCCC3)cc2)cc1	-18%	0%	-14%	-15
O=C(COc1ccc(Cl)cc1)Nc1ccc2oc(-c3ccccc3F)nc2c1	/	/	/	-7
CCC(CC)C(=O)OCC(=O)NC12CC3CC(CC(C3)C1)C2	1%	-6%	6.3µM*	2
Cc1c(CCC(=O)Nc2nccs2)c(=O)oc2c(C)c(O)ccc12	/	/	/	1
COc1ccccc1OCC(=O)N(Cc1ccc(-c2ccc(Cl)cc2)o1)C1CCS(=O)(=O)C1 (stereo not drawn)	/	/	/	6
CCCCCCCCCCS(=O)(=O)N/N=C/c1ccc(O)cc1	6%[11.4 µM]	0%	16µM*	-6
SMILES	RGS4 inhibitor	A-T KAP1 phos	Apoferritin bind	LDHA block
CCN(Cc1ccco1)C(=O)c1cc2ccc(OC)cc2[nH]1	/	/	/	19
CCC(C)Sc1ccc(-c2nc3cnccn3c2NC2CCCCC2)cc1 (stereo not drawn)	26%	22µM*	/	10
CCCCNc1c(-c2ccc(OC)c(SC3CCCCC3)c2)nc2ccc(Cl)cn12	-15%	-7%	/	3
CCCCCCc1cc2cc(S(=O)(=O)c3ccc(F)cc3)c(=O)oc2cc1O	-19%	28µM*	1%	-2
COCCN(C(=S)Nc1c(C)cccc1C)C(C)c1ccco1 (stereo not drawn)	0%[56.9 µM]	20µM*	-6%	-1
CCOC(=O)N1CCC(N2CCN(S(=O)(=O)CC)CC2)CC1	18%	1%	-5%	-34*
O=C(COC(=O)C(O)c1ccccc1)NC12CC3CC(CC(C3)C1)C2 (stereo not drawn)	6%	0%	11µM*	0
Cc1ccc(NC(=O)CN2CCN(Cc3ccccc3)CC2)cc1	-3%	-7%	-10%	-3
O=C(CCc1nc2sc3c(c2c(=O)[nH]1)CCCC3)N1CCCCC1	/	/	/	7
O=C(O)c1cc([N+](=O)[O-])ccc1OC(F)F	/	/	/	0
COc1ccccc1-n1[nH]c(C)c(Cc2ccccc2Cl)c1=O	/	/	/	-44*
COc1ccc2sc(-c3ccc(N(C)C)cc3)c(C#CC(C)(C)O)c2c1	1%	32µM*	/	-1
CC(C)(C)c1ccc(-c2oc(NC(=O)CCl)c(C#N)c2-c2ccc(C(C)(C)C)cc2)cc1	/	/	/	5
CCOC(=O)c1ccc(/C=C/c2ccccn2)cc1	/	/	/	-2
CCCCCOc1ccc(CSC(=N)N)cc1[N+](=O)[O-]	17%	-4%	8.9µM*	-3
Nc1ncnc2c1ncn2[C@@H]1O[C@H](COP(=O)(O)OP(=O)(O)OP(=O)(O)OP(=O)(O)OC[C@@H]2O[C@H](n3cnc4c(N)ncnc43)[C@@H](O)[C@H]2O)[C@@H](O)[C@H]1O	3µM*	/	3%	/
COC(=O)N1C(=O)[C@@](CC(C)C)(c2ccccc2)N1C(=O)OC	/	35µM*	-12%	/
Cc1sc(NC(=O)c2cc3ccccc3s2)c(C#N)c1C	/	/	/	3
c1ccc(-c2nnc(CN3CCCCC3)o2)cc1	-9%	45µM*	22%	-2
O=C(c1cccnc1)N1CCN(Cc2ccccc2Br)CC1	17%	6%	-7%	-31*
Cc1ccc(S(=O)(=O)/N=C2/NC(=O)/C(=C/c3cc([N+](=O)[O-])ccc3O)S2)cc1	-5%	4%	-16%	-51*
O=C(O)c1cnc(-c2ccccc2)nc1Sc1ccc(Cl)cc1	5%	13%	8%	-10
COc1ccc(OCc2nnc3n2N=C(c2ccc(Br)cc2)CS3)cc1	-34%	31%	14µM*	-9
O=c1cc(CSc2nnc(NC3CC3)s2)c2ccc(O)cc2o1	/	/	/	5
Cc1ccc(-c2cc(C(=O)O)c3ccc(C)c(C)c3n2)cc1	/	/	/	6
SMILES	RGS4 inhibitor	A-T KAP1 phos	Apoferritin bind	LDHA block
COc1ccccc1C1CC(c2ccco2)=NN1c1ccccc1 (stereo not drawn)	-21%	20µM*	87%	-6
O=c1ccn([C@@H]2O[C@H](COP(=O)(O)O)[C@@H](O)[C@H]2O)c(=O)[nH]1	38µM*	/	1%	/
N=C(N)c1ccc(OCc2ccncc2)cc1	/	/	/	-3
CCN(CC)CC(O)Cn1c(-c2ccccc2Cl)nc2ccccc21 (stereo not drawn)	6%	16µM*	0%	1
O=C(Cc1c[nH]c2ccccc12)N1CCN(S(=O)(=O)c2cc(F)ccc2F)CC1	/	/	/	-37*
CCOc1cccc2cc(-c3nc(-c4ccc(F)cc4)no3)c(=O)oc12	/	/	/	2
Cc1ccc(OCCOCCN2CCN(C)CC2)c(C(C)(C)C)c1	-10%	7%	-5%	-32*
